Screening data as filed in PubChem.
Marburg entry inh: inhibitors of Marburg virus binding or cell entry | Marburg virus pseudotyped entry inhibition, cell reporter | Potency, µM (titrated, usually from 37.8 µM), without a hit: at the highest dose activity change, negative = inhibition, usual class: inhibitors | 300,000 compounds, 1.8% hits | AID 540276; calls by dose curve; tested in HEK293 cells; further: potency means the concentration at half of the fitted maximal effect
FMDV inh: blocks foot and mouth disease virus; FMDV antiviral cell-based qHTS; Potency, µM (titrated, usually from 57.9 µM), inactives show at the top dose activity change, negative = inhibition, hits mostly inhibitors; 410,000 compounds, 1.2% hits; calls by dose curve; tested in HEK293T cells; further: read-out not given here; potency means the concentration at half of the fitted maximal effect; nearly all actives have a fitted effect of over 45% in size
Giardia FBPA inh: inhibitors of Giardia lamblia fructose-1,6-bisphosphate aldolase; Potency, µM (highest dose often 59.6 µM), inactives show top-dose activity, negative = inhibition, usual class: inhibitors; AID 2451; purified Giardia FBPA; 290,000 compounds, 0.71% hits; further: potency means the concentration at half of the fitted maximal effect; nearly all actives have a fitted effect of over 55% in size
Target sequence (A8B2U2 whole entry, looked up): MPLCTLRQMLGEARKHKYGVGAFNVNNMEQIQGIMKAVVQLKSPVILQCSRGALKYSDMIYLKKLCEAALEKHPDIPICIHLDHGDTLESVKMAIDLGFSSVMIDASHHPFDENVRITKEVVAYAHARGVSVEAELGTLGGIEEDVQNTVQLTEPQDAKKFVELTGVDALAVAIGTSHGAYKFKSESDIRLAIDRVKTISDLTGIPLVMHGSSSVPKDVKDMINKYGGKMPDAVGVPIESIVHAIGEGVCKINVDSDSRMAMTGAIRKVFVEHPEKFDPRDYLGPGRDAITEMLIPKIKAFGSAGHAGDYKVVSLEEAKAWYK
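40 nM FBPA preincubated 10 min at RT with compound (up to 57.5 uM final), then substrate plus GAPDH/TPI/NAD/arsenate coupling and diaphorase/resazurin added. Fluorescence read after 20 min at RT, 525/598 nm.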
Lassa entry inh: blocks Lassa virus binding to or entry into cells; Lassa virus pseudotype entry inhibition, cell reporter; Potency, µM (top dose mostly 37.9 µM), inactives show top-dose activity change, negative = inhibition, actives largely listed as inhibitors; 300,000 compounds, 1.2% hits; AID 540256; calls by dose curve; tested in HEK293 cells; further: potency means the concentration at half of the fitted maximal effect; nearly all actives have a fitted effect of over 50% in size
HCMV inh: human cytomegalovirus inhibition; AID 1259415; 410,000 compounds, 4.5% hits; activity change, negative = inhibition, % at 57.5 µM; HFF cells, HCMV-luciferase reporter, 72 h; active compounds read low; in the data active means activity change below about -60%; inconclusive means no clear call, values can overlap the other calls; inactive means above about -39%
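Two compound doses tested in HFFs infected with HCMV-luciferase, MOI 1 PFU/cell, 72 h at 37C. Lysate luminescence read with OneGlo; data normalized against buffer-only and 10uM Salinomycin inhibitor controls.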
HCV inhibitor: blocks hepatitis C virus; Huh7.5.1 HCVcc-Cre infection, luciferase reporter, 44 h; Potency, µM (top dose mostly 41.8 µM), without a hit: at the top dose activity change, negative = inhibition, actives largely listed as inhibitors; 340,000 compounds, 3.4% hits; AID 651820; further: potency means the concentration at half of the fitted maximal effect
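HCVcc-Cre virus at an moi near 0.5 was added right after compound to cells cultured 4 h from seeding (1,000 cells/well). Luciferase activity was determined 44 h later, 15 min after substrate addition at RT.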
* hit, by the source's call; ? = inconclusive; . = no result given; [ ] = dose if it differs, or a comment. Sampled rows, rich in hits. Any-hit rate of the full collection: about 8.3%. Unless noted, the call rests on the fitted dose curve; in most records, active means well fitted curve in the direction sought with a large enough effect; inconclusive means small, poorly fitted or top-dose-only effect, or another doubt; inactive means no such curve, though single readings can be large; an effect the other way counts as inactive or inconclusive. On the % scale 0 is the no-effect control and ±100 the full control effect.

SMILES	Marburg entry inh	FMDV inh	Giardia FBPA inh	Lassa entry inh	HCMV inh	HCV inhibitor
O=C(NCc1cccc(Cl)c1)c1ccc(NC(=O)N2CC3CCCN3c3ccccc32)cc1 (centres undefined)	.	-11%	.	-9%[46.1 µM]	4	.
N/C(=N\OC(=O)c1ccc2ccccc2c1)c1ccccn1	?	-45%	0%	?	-83*	6%
Cc1ccc(-c2cc(C(F)F)nc(NCC3CCCO3)n2)cc1 (centres undefined)	0%[46.1 µM]	6%	0%	-9%	35	4µM*
COc1ccccc1Cn1c(=S)[nH]c2cc(C(=O)NCC3CCCO3)ccc2c1=O (centres undefined)	?	25µM*	-7%	?	-37	?
COc1cc(CO)ccc1OCc1nnnn1-c1ccc(C)cc1	14%	-9%	2%	0%	-63*	-18%
CN(CC(=O)Nc1c(Cl)cccc1Cl)C(=O)c1cc(-c2cccs2)nn1-c1ccccc1	-3%	0%	.	?	-21	?
Nc1nc(CSC(=S)N2CCCCC2)nc(Nc2ccccc2)n1	?	57%	-13%	?	-1	-2%
CC(=O)N(c1ccccc1)c1ccc([N+](=O)[O-])cc1[N+](=O)[O-]	12%	-20%	3%	25%	-11	-7%
O=C(c1ccc(F)cc1)N1CCc2c([nH]c3ccccc23)C1c1ccc(Cl)cc1 (centres undefined)	.	-21%	.	?	-66*	.
O=C1C=CC(=O)N1CCCCCCN1C(=O)C=CC1=O	?	40µM*	-2%	?	-102*	?
CCCCCC(O)c1ccc([C@H]2CCC(=O)[C@@H]2CCCCCCC(=O)O)cc1 (some centres undefined)	.	.	24%	.	.	.
CCCn1c(-c2ccc(F)cc2)nc2c(NCCCN3CCOCC3)nc(C)nc21	.	.	-8%	.	.	.
CCCN1CCN(c2ncnc3scc(C4COc5ccccc5O4)c23)CC1 (centres undefined)	?	?	12%	?	-38	?
COc1ccc2c(c1)[C@@H](NC(=O)c1c(C)noc1C)[C@H](C)[C@@H](c1ccccc1)N2C(=O)NC(C)C	.	.	.	.	0	.
CCOc1ccc(S(=O)(=O)N2CCCCC2)cc1NC(=O)C1COc2ccccc2O1 (centres undefined)	?	?	.	-18%	-38	10µM*
COC(=O)[C@@H]1CCCN1Cc1ccc2c(c1)CN(Cc1ccccc1F)CCO2	.	-3%	.	.	.	.
COc1cccc(-c2nn(-c3ccccc3)cc2C(=O)n2nnc3ccccc32)c1	11%	40µM*	1%	-1%	35	?
Cc1ccc(C)c(CSc2cn(CCNC(=O)c3cccs3)c3ccccc23)c1	?	?	.	?	-83*	.
Nc1c(-c2ccccc2)cnn1-c1cccc(C(F)(F)F)c1	13%	23%	0%	18%	-106*	13%
CCN(CC)c1ccc(NC(=O)CN(C)S(=O)(=O)c2cccc3nsnc23)c(C)c1	?	-24%	.	3%[46.1 µM]	-67*	.
O=[N+]([O-])c1ccc(Nc2c3ccccc3nc3ccccc23)cc1	?	-23%	-8%	-26%	-90*	-9%
CCOc1cccc(/C=C/c2ccc3cccc(O)c3n2)c1O	?	-1%	-11%	?	-100*	14µM*
CCOC(=O)c1c(C)nc(C(Cl)(Cl)Cl)nc1N	16%[46.1 µM]	2%	?	20%[46.1 µM]	-36	-5%
N#CC1=C(N)Oc2c(ccc3cccnc23)C1c1cccnc1 (centres undefined)	?	-21%	1%	?	-99*	3.5µM*
CCC(=O)Nc1ccc(/C=C(\C(C)=O)C(=O)c2ccccc2)cc1	15%	28µM*	5%	-28%	-25	-21%
SMILES	Marburg entry inh	FMDV inh	Giardia FBPA inh	Lassa entry inh	HCMV inh	HCV inhibitor
S=C(NCc1ccco1)N1CCN(c2nc(-c3ccc(Cl)cc3)cs2)CC1	?	?	-14%	?	-74*	?
COc1cccc(CNC(=O)Cn2cccc2C(=O)c2ccccc2)c1	6%[46.1 µM]	14%	.	12%[46.1 µM]	-96*	.
Cc1ccc(NC(=O)Cc2nn(C)c(=O)c3ccccc23)cc1F	?	?	-1%	-8%	?	?
Cc1ccc(NCC(=O)N/N=C/c2ccncc2)cc1	14%[46.1 µM]	25%	7%	2%	-2	8%
Cc1c(N=Nc2ccc(O)cc2)c(=O)n(-c2ccccc2)n1C	18%[46.1 µM]	1%	0%	-8%	-23	18%
CCN1CCCC1CNCc1cc2c(OC)c(OC)c(OC)cc2nc1N(C)C (centres undefined)	.	-15%	.	.	.	.
Cc1ccc(N(Cc2ccccc2)C(=O)CSC(C)C(=O)Nc2cc(C)on2)cc1 (centres undefined)	.	29%	.	.	-64*	.
Cc1ccccc1CSc1nc2cccnc2n1Cc1ccc(C(=O)NCCc2cccs2)cc1	.	10%	.	-3%[46.1 µM]	94	.
CO[C@H]1COC(=O)C/C=C\[C@H](C)[C@@H](OC)COC(=O)C/C=C\[C@@H]1C	.	.	3%[12.9 µM]	.	.	.
COc1ccc(NC(=O)Cn2nnc(C(=O)NCc3ccccc3)c2N)c(OC)c1	8.2µM*	?	0%	?	-13	-20%
COc1ccc(NC(=O)Cn2ccn(-c3ccccc3)c(=O)c2=O)cc1	.	-4%	.	13%[46.1 µM]	?	.
COc1ccc(Cl)c2sc(N(Cc3cccnc3)C(C)=O)nc12	8%[46.1 µM]	-8%	.	?	-24	13µM*
C=CCOc1ccc(CNc2nccs2)cc1OCC	14%	-5%	0%	-5%	-64*	?
CC(C)Oc1ccc(CN2CCc3nc(Nc4ccc5c(c4)OCCO5)ncc3C2)cc1	.	-28%	.	-1%[46.1 µM]	?	.
Cc1cccc2sc(NC(=O)C3CC3)nc12	?	37%	19%	11%	30	-22%
